# Measurements taken from the supplement of paper PMC13392028.
# Whole data set: some 4,100 sequences, median “RBNS R-value (6-mer enrichment in protein-bound RNA vs input library)” near 0.99, cut for the highest 2% near 1.4. For the sample, the highest values were picked, then their nearest neighbours and some sequences at random.
# Tested on: PfIESI-1 RRM domain (Plasmodium falciparum ortholog aa 875-1232, GST fusion)
# Assay: RBNS R-value (6-mer enrichment in protein-bound RNA vs input library) (ratio); higher = stronger binding preference; the methods of the paper give 50 / 100 / 500 nM protein instead
# Description: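 RNA Bind-n-Seq: recombinant GST-tagged IESI-1 RRM domain was incubated at room temperature with a random 40-nt in vitro transcribed RNA library at 250, 500 or 1000 nM protein. Bound RNA was pulled down on glutathione beads and sequenced. R-value is the enrichment of each 6-mer in the bound RNA relative to the input library. Each 6-mer sits inside the random 40-mer context, not as an isolated oligo. Values are replicate 1 only.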
Sequence,RBNS R-value (protein concentration: 250 nM),RBNS R-value (protein concentration: 500 nM),RBNS R-value (protein concentration: 1000 nM)
GAUUAC,1.36,1.48,1.29
UCGGGG,1.04,0.984,1.05
GUAUCA,0.785,0.812,0.852
UGAUGA,3.34,3.56,2.48
UCGACU,0.956,0.919,0.936
ACCUGA,1.51,1.48,1.37
AGAGAA,1.34,1.48,1.37
GAAAAU,1.12,1.29,1.19
CUUUAU,0.759,0.733,0.732
CAUCAC,0.917,0.894,0.935
UGAGAA,1.33,1.39,1.34
CGAUAA,0.968,1.04,0.996
AAUUGA,1.37,1.52,1.31
AUUGAC,1.12,1.14,1.08
UUUUGU,0.909,0.927,0.922
AUAUAC,0.837,0.813,0.766
ACUUGA,1.42,1.46,1.34
GAUUGG,1.37,1.37,1.25
ACUGAG,1.08,1.13,1.11
CAUUUG,1.03,1.08,1.04
CGGGGU,1.06,1.04,1.07
UAAAAC,0.916,1.05,0.979
AGUACG,0.91,0.935,0.91
CCGAUG,1.38,1.35,1.29

Sequence,RBNS R-value (protein concentration: 250 nM),RBNS R-value (protein concentration: 500 nM),RBNS R-value (protein concentration: 1000 nM)
CCUUGC,1.16,1.03,1.09
GACGAG,1.12,1.13,1.11
UGCUAC,0.931,0.87,0.895
GAAUGA,1.47,1.55,1.36
GAGAGA,1.26,1.29,1.28
AACACA,0.942,1.02,0.978
CAGUAA,0.864,0.913,0.866
CAUGUG,0.924,0.964,0.964
CUUGAC,1.28,1.19,1.22
GAUUGU,1.04,1.04,0.998
CCUUUA,0.814,0.763,0.779
CGUGAA,0.992,1.03,1.05
CAGAGA,1.28,1.31,1.3
CUAACC,0.953,0.903,0.903
ACUGAU,1.89,2.06,1.65
UAUAGC,0.876,0.87,0.833
CUUUUU,0.934,0.932,0.919
CGAGAA,1.52,1.53,1.43
GCGGUA,0.985,0.954,1
CCCGGC,1.27,1.14,1.24
GCCUGA,1.45,1.4,1.32
UGACCG,1.04,1.02,1.07
CGAGUC,1.09,1.04,1.06
AUGAGA,1.23,1.31,1.23

Sequence,RBNS R-value (protein concentration: 250 nM),RBNS R-value (protein concentration: 500 nM),RBNS R-value (protein concentration: 1000 nM)
CAUUGC,0.987,0.973,0.976
GUGUGG,0.869,0.812,0.921
CAAAGA,1.13,1.21,1.2
UAUGGG,0.895,0.916,0.918
UCUGAC,1.02,0.998,1.05
CUGCGG,1.03,0.975,1.05
GUGAUU,1.83,2.01,1.61
GCGAUG,1.37,1.39,1.28
CCCUGG,1.17,1.09,1.15
CGAUCG,0.905,0.881,0.937
AUGAUU,2.75,3,2.19
CGGAUG,1.03,0.978,1.02
AAAAAG,1.2,1.37,1.29
AAAUAG,0.904,1.06,0.986
ACCCCG,1.29,1.16,1.25
AGGAUG,1.1,1.1,1.12
AGAUGU,1.06,1.13,1.05
GGUGAC,0.986,0.987,1.01
AUUGAG,1.07,1.1,1.04
GUCGAG,0.954,0.931,0.991
AUUCUU,1.04,1.06,1.02
CAUUUC,0.964,0.947,0.999
UUAUCG,0.802,0.76,0.799
CUCAAC,0.907,0.891,0.925

Sequence,RBNS R-value (protein concentration: 250 nM),RBNS R-value (protein concentration: 500 nM),RBNS R-value (protein concentration: 1000 nM)
UAUGAU,1.95,2.17,1.61
CCCUGA,1.44,1.41,1.35
AGAAAU,1.09,1.29,1.16
UUGAGA,1.19,1.22,1.18
GGAUAU,0.937,0.921,0.959
GCCCUG,1.19,1.1,1.14
UUUUGA,1.53,1.59,1.37
UGAUUU,3,3.23,2.3
GAUGCU,1.34,1.37,1.24
UGGCAU,1.09,1.07,1.06
UGUAAU,0.85,0.907,0.853
CCCAGU,1.09,1.03,1.06
UUUGAC,1.17,1.15,1.12
UUUUGC,1.06,1.04,1.02
AUGCGU,0.924,0.929,0.959
UACCGA,1.01,0.978,0.96
UGAUGU,2.5,2.78,2.1
UACCCG,1.3,1.16,1.2
AAUGUU,0.827,0.922,0.9
CUUUGA,1.35,1.41,1.26
GAUUGA,1.61,1.69,1.43
GCGAUU,1.23,1.24,1.15
UAAUGA,1.05,1.2,1.03
CAUUAA,0.748,0.797,0.751

Sequence,RBNS R-value (protein concentration: 250 nM),RBNS R-value (protein concentration: 500 nM),RBNS R-value (protein concentration: 1000 nM)
GUUGAG,0.972,0.963,1
GGAUAC,1.01,0.991,0.995
CACCCG,1.67,1.33,1.41
GCAUGA,1.41,1.43,1.27
CUGAUG,2.47,2.58,1.97
CAGUCU,0.933,0.914,0.963
AAUUCA,0.972,1.06,0.981
GAUACG,1.1,1.13,1.09
UGAUGC,2.31,2.42,1.91
AGCGGC,1.05,1.03,1.01
UCCUGU,0.873,0.838,0.868
AAAAUA,0.851,1.05,0.927
CUGACA,1.13,1.11,1.11
AGGAUU,1.04,1.06,1.06
CUUAAG,0.818,0.849,0.846
AGAUAA,0.975,1.11,1.02
CGUGAG,0.982,0.993,1.05
AAUUCC,1.16,1.15,1.16
ACUUGU,0.921,0.923,0.962
GAUCGC,0.972,0.958,0.975
CCGAUU,1.34,1.3,1.23
